DRD3 antagonist: blocks the human D3 dopamine receptor; P35462; D3R cells, DiscoveRx beta-arrestin luminescence, antagonist mode; hits give low values; max response, negative = inhibition, %; 2.5% of 360,000 active; in the data active means max response below about -50%; inconclusive means no clear call, values can overlap the other calls
Target sequence (P35462 whole entry, looked up): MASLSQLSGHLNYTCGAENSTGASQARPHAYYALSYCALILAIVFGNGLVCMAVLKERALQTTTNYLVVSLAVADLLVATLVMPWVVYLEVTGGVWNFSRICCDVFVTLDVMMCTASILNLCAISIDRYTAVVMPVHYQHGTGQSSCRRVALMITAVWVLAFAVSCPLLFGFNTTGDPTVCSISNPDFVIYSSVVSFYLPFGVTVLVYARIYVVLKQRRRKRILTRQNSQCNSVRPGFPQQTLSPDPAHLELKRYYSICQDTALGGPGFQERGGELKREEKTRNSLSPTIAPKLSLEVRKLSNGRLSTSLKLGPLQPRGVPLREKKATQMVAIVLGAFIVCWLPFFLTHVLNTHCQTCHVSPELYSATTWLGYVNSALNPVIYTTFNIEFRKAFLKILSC
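Cells plated overnight at 1500 cells/well, then exposed to library compounds with dopamine controls for 90 minutes at 37 degrees C. DiscoveRx reagent added for 30–60 minutes at room temperature; luminescence read, quantitative HTS format.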
DRD3 agonist: agonists of human D3 dopamine receptor | P35462 | D3R DiscoveRx beta-arrestin cells, luminescence, 90 min | max activation, % | 0.58% of 410,000 active | AID 652048; in the data active means max activation above about 30%
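Cells at 1500/well, incubated overnight, then treated with pinned compounds (dopamine as control) for 90 min at 37 degrees C. DiscoveRx reagent added for 30 - 60 minutes at room temperature; luminescence read.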
Nrf2 activator: activators of Nrf2 (ARE) signaling. AREc32 ARE-luciferase reporter (MCF7-derived line), luminescence, 24 h. Potency, µM (top dose mostly 46.1 µM), actives largely listed as activators. 0.31% of 410,000 active. AID 624171; further: nearly all actives have a fitted effect of over 65% in size
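Cells of the AREc32 ARE-luciferase line are plated in OPTI-MEM containing 5% FBS and left overnight at 37 deg C. Compounds are pinned in, incubation continues 24 hr, and firefly luciferase signal is then measured.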
GRP78 ERSR act: induces the endoplasmic reticulum stress response in human glioma cells; U87-MG GRP78 promoter luciferase reporter, 16 h; Potency, µM, hits mostly activators; 0.02% of 420,000 active; further: series mostly up to about 76 µM; nearly all actives have a fitted effect of over 35% in size
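Stably transfected U87-MG glioma cells carrying a GRP78-based luciferase sensor; 16 h compound incubation. Luminescence end-point read 10 min after Bright-Glo addition at room temperature.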
Hits are given with their value; 0 = inactive; ? = inconclusive; - = no result shown; ! = a repeat was not active; [ ] = another dose, or the depositor's remark. This is a sample that favours compounds with a hit; in the whole collection about 3% have one here. Unless noted, the call rests on the fitted dose curve; in most records, active means well fitted curve in the direction sought with a large enough effect; inconclusive means small, poorly fitted or top-dose-only effect, or another doubt; inactive means no such curve, though single readings can be large; an effect the other way counts as inactive or inconclusive.

SMILES	DRD3 antagonist	DRD3 agonist	Nrf2 activator	GRP78 ERSR act
CCOC(=O)c1c(C)nc2c(c1-c1ccccc1)C(=O)c1ccccc1-2	0	41	0	0
CC(C)C[C@H]1CN([C@@H](CC(C)C)CN2CCCC2CN2C(=S)NC[C@@H]2Cc2ccccc2)C(=S)N1CC1CCCCC1 (some centres undefined)	-112	0	0	-
Cc1cn([C@H]2C[C@H](O)[C@@H](CNC/C=C/c3ccccc3[N+](=O)[O-])O2)c(=O)[nH]c1=O	0	74	0	0
COc1cc(CNCCN2CCOCC2)ccc1OCc1ccc(Cl)cc1Cl	-64	0	0	0
Cc1ccc2c(c1)C(=C(C#N)C#N)C(=O)N2CCN1CCOCC1	0	0	?	0
N#Cc1ccccc1OCCCN1CCC(Cc2ccccc2)CC1	-109	0	0	0
Cc1ccccc1OCCNc1cc(N2CCCCC2)ccc1[N+](=O)[O-]	0	0	0	0
Cc1c(C(=O)O)c(O)cc2c1C(=O)c1c(O)c([C@@H]3O[C@H](CO)[C@@H](O)[C@H](O)[C@H]3O)c(O)c(O)c1C2=O	-84	0	0	0
COc1ccccc1C1CN(Cc2c(C)nn(C)c2Cl)Cc2ccccc2O1 (centres undefined)	-	-	-	0
Cc1ccc(-n2c(O)c(/C=N/n3cnnc3)c3ccccc3c2=O)cc1	-109!	0	0	0
CCCCCCCCCCCCCCCCCCNC(=O)OC1CCN(C(=O)OC[C@H](COC(=O)N(Cc2cccc[n+]2CC)C(=O)c2ccccc2OC)OC)CC1	-	0	-	0
Fc1ccccc1N1CCN(C(c2cccs2)c2nnnn2CCc2ccccc2)CC1 (centres undefined)	0	0	0	0
CCS(=O)(=O)c1ncc(Cl)c(C(=O)Nc2ccc(S(=O)(=O)N3CCC(C)CC3)cc2)n1	-61.1	0	?	0
Cc1c(Br)cc(C(=O)OC2CCN(C)CC2)c(C)c1C	-88.0	0	0	0
OC1(c2ccc(F)cc2)CCN(Cc2ccccc2)C1 (centres undefined)	0	0	0	0
COc1ccc2nc3sc(C(=O)NCCCN4CCc5ccccc5C4)cc3cc2c1	-88.3	0	0	0
Cc1ccccc1OCCN1CCC(Cc2ccccc2)CC1	-91	0	0	0
CC(/C=C/c1ccco1)=N/NC(=O)CNc1ccccc1C	0	0	0	0
O=C(C[n+]1ccccc1Br)c1ccc(O)c(O)c1	-	-	-	0
CCC(C)NC(=O)C1CCN(S(=O)(=O)c2ccc3c(ccn3CC)c2)CC1 (centres undefined)	-	0	0	0
C=CCc1ccc(OCCCCNC(C)CC)c(OC)c1 (centres undefined)	0	0	0	0
Cc1ccc(O)c(NC(=O)c2ccc(Br)c(S(=O)(=O)N3CCCCC3)c2)c1	-	0	0	0
O=C(c1ccc(CN2CCc3ccccc3C2)cc1)N1CCCCC1	-73	0	0	0
CN(C)c1ccc(/C=C/c2cc(/C=C/c3ccc(N(C)C)cc3)c3ccccc3n2)cc1	-	-	-	0
CCCc1ccc(-c2cc(C(=O)N3CCN(c4ccccn4)CC3)c3ccccc3n2)cc1	0	44	0	0
SMILES	DRD3 antagonist	DRD3 agonist	Nrf2 activator	GRP78 ERSR act
CC[C@]1(O)C[C@H]2CN(CCC3=c4ccccc4=N[C]3[C@@](C(=O)OC)(c3cc4c(cc3OC)N(C)[C@H]3[C@@](O)(C(N)=O)[C@H](O)[C@]5(CC)C=CCN6CC[C@]43[C@@H]65)C2)C1	-	-	-	0
OC(CN1CCC(Cc2ccccc2)CC1)c1ccccc1 (centres undefined)	-88.2	0	0	0
Cc1ccc(CN2CCC(NC(=O)c3ccccc3)CC2)cc1	-95.6	0	0	0
CC(C)c1cccc(OCCCCN(C)C)c1	-58	0	0	0
Cc1ccc(NC(=S)N/N=C2/CCCCc3ccccc32)cc1	-52	0	0	0
COc1ccc(NC(=O)CN(C)C(=O)/C=C/c2cn(-c3ccccc3)nc2-c2ccc(C)cc2)cc1	-55.2	0	0	0
CCCCCNCc1cccc(Br)c1	-62.7	0	0	0
Cc1ccc2ccc(C(Nc3ccccc3)c3ccccc3)c(O)c2n1 (centres undefined)	?	0	-	-
CC(=O)NCCOc1cccc2ccccc12	0	0	0	0
CN(CCOc1ccc(Cl)cc1)Cc1cccc(S(=O)(=O)N(C)C)c1	0	47.4	0	0
COc1cccc(NC(=O)c2oc3ccccc3c2NC(C)=O)c1	-55	0	0	0
O=C1CC(c2ccccc2)CC(O)=C1C=NCc1ccccc1 (centres undefined)	0	0	0	0
O=C(/C=C/c1ccc(-c2ccccc2[N+](=O)[O-])o1)c1ccco1	0	0	10µM	0
OC(CN1CCN(Cc2ccccc2)CC1)c1ccccc1 (centres undefined)	0	0	0	0
O=C1c2ccccc2NC(c2ccc(OCc3ccccc3)c(OCc3ccccc3)c2)N1Cc1ccco1 (centres undefined)	-	-	-	0
N#CCC1c2ccccc2CCN1C(=O)Nc1ccc(C(F)(F)F)cc1 (centres undefined)	-94	0	0	0
Cc1cc(OCC(=O)N2CCCCCC2)ccc1[N+](=O)[O-]	0	0	0	0
CC[C@@]1(C(=O)OC)N[C@H](CN(C)S(=O)(=O)c2ccccc2)[C@@H]2C(=O)N(C)C(=O)[C@@H]21	0	34.1	0	0
OC1(c2ccccc2)CC(c2ccccc2)c2ccccc2O1 (centres undefined)	0	73	0	0
COc1cc(-c2cccc(Cl)c2)cc2c1OCCN(C(=O)CCn1ccc(C)n1)C2	-	-	-	0
Cc1cc2c(=O)c(C(=O)c3ccncc3)cn(CC(=O)Nc3cccc(C)c3C)c2cc1C	-	0	0	0
COCC1=C(C(=O)OC(C)OC(=O)OC(C)C)N2C(=O)C(NC(=O)/C(=N\OC)c3csc(N)n3)C2SC1 (centres undefined)	-	-	-	0
Cc1ccc(Nc2nnns2)cc1	0	0	0	0
COc1cc(C(=O)ON=C2C=C(C)C(=O)C(C)=C2)cc(OC)c1OC	0	0	0	0
O=C1NN=C(c2ccc(Cl)cc2)CC1c1cccc(Cl)c1 (centres undefined)	-61	0	0	0
SMILES	DRD3 antagonist	DRD3 agonist	Nrf2 activator	GRP78 ERSR act
O=C(O)Cc1sc(Nc2ccccc2Cl)nc1-c1ccccc1	-	0	0	0
C[N+]1(CC(=O)c2ccc(Br)cc2)CCOCC1	-	-	-	0
C/C(=N\NS(=O)(=O)c1ccc(Cl)c([N+](=O)[O-])c1)c1ccc(C)o1	-70.4	0	0	0
O=c1n(CCCN2CCN(c3cccc(Cl)c3)CC2)nc2ccccn12	-93	0	0	0
Cn1c(CCc2ccc(N)cc2)nc2ccccc21	-51.3	0	0	0
CC(C)(C)C(=O)NC1(C(F)(F)F)C(=O)Nc2c1c(=O)[nH]c(=O)n2-c1ccccc1 (centres undefined)	-	0	0	0
Nc1nnc(N2CCCCC2)s1	0	0	0	0
COc1cc(CNCc2ccccn2)ccc1OCc1ccc(Cl)c(Cl)c1	0	0	0	0
O=S(=O)(c1cccc(Br)c1)N1CCN(c2nc(-c3cccs3)nc3ccccc23)CC1	-	-	-	0
COc1ccc(-c2csc(NC(=O)C3CCN(c4ncnc5sc(C)c(C)c45)CC3)n2)cc1OC	0	47	0	0
O=S(=O)(c1ccc(C(F)(F)F)cc1)N1CCN(CCOc2ccccc2)CC1	0	0	0	0

Bioassay records: PubChem, National Center for Advancing Translational Sciences (NCATS)
